The source of these data is article PMC7862700, “An all-to-all approach to the identification of sequence-specific readers for epigenetic DNA modifications on cytosine”.

Holding throughout (experiment): DAPPL (digital affinity profiling via proximity ligation, sequencing); 10 mM Tris-HCl pH 7.5, 50 mM NaCl, 1 mM DTT, 4% glycerol, room temperature, 30 min; GST-TFs on glutathione beads, 16-mer random dsDNA library, 0.1% formaldehyde crosslink after washing; high values mean tight binding
Common to all, as to conditions: protein: recombinant; tags: N-terminal GST; dsDNA, one strand shown

One assay has as its target T1, FLI1 (Homo sapiens, UniProt Q01543 1-452).
T1 sequence: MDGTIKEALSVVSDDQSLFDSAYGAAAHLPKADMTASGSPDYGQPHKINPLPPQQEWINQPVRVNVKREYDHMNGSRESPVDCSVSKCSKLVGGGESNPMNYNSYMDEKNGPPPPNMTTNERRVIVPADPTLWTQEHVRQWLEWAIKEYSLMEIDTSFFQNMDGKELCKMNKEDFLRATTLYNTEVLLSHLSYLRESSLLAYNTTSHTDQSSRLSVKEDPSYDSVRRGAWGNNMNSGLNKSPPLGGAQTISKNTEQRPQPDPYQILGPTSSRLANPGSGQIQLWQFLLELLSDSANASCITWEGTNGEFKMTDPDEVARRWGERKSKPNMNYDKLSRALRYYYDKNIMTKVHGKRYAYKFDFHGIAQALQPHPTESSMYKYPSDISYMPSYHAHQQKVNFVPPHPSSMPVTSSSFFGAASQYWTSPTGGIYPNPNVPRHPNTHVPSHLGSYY
The procedure, abridged: (§1)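 Beads coated with glutathione captured GST-fused human transcription factors that had been expressed in yeast, and the factors were then given DNA barcodes and pooled with a tag-only sample. The pools were incubated with 200 nmole of a random double-stranded 16-mer DNA library in Tris/NaCl/DTT/glycerol buffer for 30 min at room temperature, washed, crosslinked with 0.1% formaldehyde and proximity-ligated with BsaI/T4 ligase at 37 °C for 1 h. PCR amplification and Illumina NextSeq500 sequencing came last. Binding signal is each hexamer's read frequency for a factor divided by its frequency for the tag-only sample.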

The target in a further assay is SPI1 (Homo sapiens, UniProt P17947 1-270). The procedure, abridged:
as §1

Another assay has as its target T2, ELK3 (Homo sapiens, UniProt P41970 1-407).
T2 sequence: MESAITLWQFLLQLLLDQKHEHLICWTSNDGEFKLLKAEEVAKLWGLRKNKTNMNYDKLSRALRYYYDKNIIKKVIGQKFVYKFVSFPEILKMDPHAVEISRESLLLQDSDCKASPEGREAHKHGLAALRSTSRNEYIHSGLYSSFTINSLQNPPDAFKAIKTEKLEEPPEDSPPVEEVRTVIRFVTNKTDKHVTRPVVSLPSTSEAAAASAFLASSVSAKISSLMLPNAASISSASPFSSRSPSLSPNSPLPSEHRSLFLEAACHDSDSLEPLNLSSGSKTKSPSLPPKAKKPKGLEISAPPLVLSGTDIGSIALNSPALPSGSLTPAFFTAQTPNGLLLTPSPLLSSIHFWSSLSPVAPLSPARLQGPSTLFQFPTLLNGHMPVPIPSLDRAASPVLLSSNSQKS
In short, it runs like this:
as §1

The next assay has as its target T3, ELF5 (Homo sapiens, UniProt Q9UKW6-2 1-255).
T3 sequence: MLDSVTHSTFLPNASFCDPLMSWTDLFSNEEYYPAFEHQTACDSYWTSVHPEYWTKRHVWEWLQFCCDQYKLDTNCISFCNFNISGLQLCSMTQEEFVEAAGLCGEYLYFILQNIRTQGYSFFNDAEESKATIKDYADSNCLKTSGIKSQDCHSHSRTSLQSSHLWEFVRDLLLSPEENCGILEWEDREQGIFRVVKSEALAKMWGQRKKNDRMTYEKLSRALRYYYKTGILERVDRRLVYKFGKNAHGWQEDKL
The procedure, abridged: as §1

The next assay concerns the target CRX (Homo sapiens, UniProt O43186 1-299). In short, it runs like this: as §1

CRX, sequence (O43186 whole entry): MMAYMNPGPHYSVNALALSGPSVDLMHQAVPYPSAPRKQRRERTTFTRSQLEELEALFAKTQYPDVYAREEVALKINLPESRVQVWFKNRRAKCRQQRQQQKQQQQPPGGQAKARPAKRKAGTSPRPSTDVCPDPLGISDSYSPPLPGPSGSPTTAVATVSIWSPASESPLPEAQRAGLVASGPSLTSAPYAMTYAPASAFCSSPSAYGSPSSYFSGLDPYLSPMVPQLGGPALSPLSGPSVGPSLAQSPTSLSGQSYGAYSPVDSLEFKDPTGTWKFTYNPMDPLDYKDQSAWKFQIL

Turning to TGGGGT, the binding signal with FLI1 is 1.02 fold enrichment (6-mer frequency, TF over GST control); with SPI1 it was 1.04 fold enrichment (6-mer frequency, TF over GST control); with ELK3 it was 1.17 fold enrichment (6-mer frequency, TF over GST control); with ELF5 it was 1.01 fold enrichment (6-mer frequency, TF over GST control).
Turning to CCAACC, the binding signal was 1.12 fold enrichment (6-mer frequency, TF over GST control) with FLI1; 1.11 fold enrichment (6-mer frequency, TF over GST control) with SPI1; 1.06 fold enrichment (6-mer frequency, TF over GST control) with ELK3; 1.05 fold enrichment (6-mer frequency, TF over GST control) in the assay with ELF5.
With ACGGTA, the binding signal with FLI1 was 1.02 fold enrichment (6-mer frequency, TF over GST control); with ELF5, 1.05 fold enrichment (6-mer frequency, TF over GST control).
With GTAACC, the binding signal in the assay with FLI1 is 1.04 fold enrichment (6-mer frequency, TF over GST control); with SPI1, 1.01 fold enrichment (6-mer frequency, TF over GST control); with ELK3, 1.04 fold enrichment (6-mer frequency, TF over GST control); with ELF5, 1.07 fold enrichment (6-mer frequency, TF over GST control).
Turning to CGTTGT, the binding signal is 1.15 fold enrichment (6-mer frequency, TF over GST control) with FLI1 and 1.07 fold enrichment (6-mer frequency, TF over GST control) with ELF5.
For CCAAGC, the binding signal with FLI1 was 1.01 fold enrichment (6-mer frequency, TF over GST control).
Regarding GGCTAC, the binding signal with FLI1 is 1.17 fold enrichment (6-mer frequency, TF over GST control); with ELK3, 1.19 fold enrichment (6-mer frequency, TF over GST control); with ELF5, 1.16 fold enrichment (6-mer frequency, TF over GST control).
GCTAAC: the binding signal was 1.11 fold enrichment (6-mer frequency, TF over GST control) with FLI1; 1.1 fold enrichment (6-mer frequency, TF over GST control) with SPI1; 1.18 fold enrichment (6-mer frequency, TF over GST control) with ELK3.
GCACAC: the binding signal with FLI1 was 1.02 fold enrichment (6-mer frequency, TF over GST control).
Take TCACCG: the binding signal with FLI1 was 1.06 fold enrichment (6-mer frequency, TF over GST control); with SPI1 it was 1.06 fold enrichment (6-mer frequency, TF over GST control); with ELK3, 1.13 fold enrichment (6-mer frequency, TF over GST control); with ELF5, 1.01 fold enrichment (6-mer frequency, TF over GST control).
Turning to ACGCGG, the binding signal with FLI1 was 1.04 fold enrichment (6-mer frequency, TF over GST control); with SPI1, 1.02 fold enrichment (6-mer frequency, TF over GST control); with ELK3, 1.05 fold enrichment (6-mer frequency, TF over GST control); with ELF5, 1.07 fold enrichment (6-mer frequency, TF over GST control).
With CGCGTT, the binding signal is 1.1 fold enrichment (6-mer frequency, TF over GST control) with FLI1; 1.06 fold enrichment (6-mer frequency, TF over GST control) with ELK3; 1.02 fold enrichment (6-mer frequency, TF over GST control) with ELF5.
Turning to AGCGCT, the binding signal was 1.1 fold enrichment (6-mer frequency, TF over GST control) with FLI1; 1.14 fold enrichment (6-mer frequency, TF over GST control) with ELK3; 1.01 fold enrichment (6-mer frequency, TF over GST control) with CRX; 1 fold enrichment (6-mer frequency, TF over GST control) with ELF5.
Take CAATGG: the binding signal is 1.14 fold enrichment (6-mer frequency, TF over GST control) with FLI1 and 1.04 fold enrichment (6-mer frequency, TF over GST control) with SPI1.
On to ACCGGC, for which the binding signal was 1.07 fold enrichment (6-mer frequency, TF over GST control) in the assay with FLI1; 1.17 fold enrichment (6-mer frequency, TF over GST control) with SPI1; 1.11 fold enrichment (6-mer frequency, TF over GST control) with ELK3; 1.11 fold enrichment (6-mer frequency, TF over GST control) in the assay with ELF5.
Take GGTCAC: the binding signal with FLI1 is 1.08 fold enrichment (6-mer frequency, TF over GST control).
Turning to TCGTCC, the binding signal was 1.1 fold enrichment (6-mer frequency, TF over GST control) with FLI1; 1.03 fold enrichment (6-mer frequency, TF over GST control) in the assay with SPI1; 1.18 fold enrichment (6-mer frequency, TF over GST control) with ELK3; 1.02 fold enrichment (6-mer frequency, TF over GST control) with ELF5.
Consider GGTACA, for which the binding signal was 1.03 fold enrichment (6-mer frequency, TF over GST control) in the assay with FLI1 and 1 fold enrichment (6-mer frequency, TF over GST control) with ELF5.
Regarding ATAGCC, the binding signal is 1.03 fold enrichment (6-mer frequency, TF over GST control) with FLI1; 1.01 fold enrichment (6-mer frequency, TF over GST control) with ELK3; 1.02 fold enrichment (6-mer frequency, TF over GST control) with CRX.
Consider CAGCAT, for which the binding signal is 1.04 fold enrichment (6-mer frequency, TF over GST control) with FLI1 and 1.19 fold enrichment (6-mer frequency, TF over GST control) with ELK3.
For the sequence AGGACC, the binding signal is 1.13 fold enrichment (6-mer frequency, TF over GST control) in the assay with FLI1; 1.15 fold enrichment (6-mer frequency, TF over GST control) with ELK3; 1.1 fold enrichment (6-mer frequency, TF over GST control) in the assay with ELF5.
For the sequence CAGCCT, the binding signal with FLI1 was 1.14 fold enrichment (6-mer frequency, TF over GST control); with SPI1, 1.03 fold enrichment (6-mer frequency, TF over GST control); with CRX it was 1.06 fold enrichment (6-mer frequency, TF over GST control).
Turning to CCCAAG, the binding signal was 1.09 fold enrichment (6-mer frequency, TF over GST control) with FLI1; 1.03 fold enrichment (6-mer frequency, TF over GST control) with SPI1; 1 fold enrichment (6-mer frequency, TF over GST control) with ELK3.
As to ACGCCG, the binding signal with FLI1 was 1.15 fold enrichment (6-mer frequency, TF over GST control); in the assay with SPI1, 1.09 fold enrichment (6-mer frequency, TF over GST control); in the assay with ELK3, 1.11 fold enrichment (6-mer frequency, TF over GST control).
In the case of AACCGC, the binding signal with FLI1 was 1.15 fold enrichment (6-mer frequency, TF over GST control); with SPI1, 1.04 fold enrichment (6-mer frequency, TF over GST control); in the assay with ELK3, 1.07 fold enrichment (6-mer frequency, TF over GST control); with CRX, 1.02 fold enrichment (6-mer frequency, TF over GST control); in the assay with ELF5 it was 1 fold enrichment (6-mer frequency, TF over GST control).
GGTGGT: the binding signal with FLI1 was 1.05 fold enrichment (6-mer frequency, TF over GST control); with ELK3 it was 1.03 fold enrichment (6-mer frequency, TF over GST control).
With CGTTTG, the binding signal was 1.05 fold enrichment (6-mer frequency, TF over GST control) in the assay with FLI1; 1 fold enrichment (6-mer frequency, TF over GST control) with ELK3; 1.1 fold enrichment (6-mer frequency, TF over GST control) with ELF5.
Take TGGCTG: the binding signal in the assay with FLI1 was 1.11 fold enrichment (6-mer frequency, TF over GST control); with SPI1, 1.02 fold enrichment (6-mer frequency, TF over GST control); with ELF5, 1.01 fold enrichment (6-mer frequency, TF over GST control).
For the sequence TGCGCC, the binding signal was 1.17 fold enrichment (6-mer frequency, TF over GST control) with FLI1; 1.22 fold enrichment (6-mer frequency, TF over GST control) in the assay with SPI1; 1.07 fold enrichment (6-mer frequency, TF over GST control) with ELK3; 1.11 fold enrichment (6-mer frequency, TF over GST control) with ELF5.
For the sequence CGCCGG, the binding signal with FLI1 is 1.01 fold enrichment (6-mer frequency, TF over GST control); in the assay with ELK3 it was 1.08 fold enrichment (6-mer frequency, TF over GST control); in the assay with ELF5 it was 1.02 fold enrichment (6-mer frequency, TF over GST control).
TGCAAG: the binding signal was 1.09 fold enrichment (6-mer frequency, TF over GST control) with FLI1; 1 fold enrichment (6-mer frequency, TF over GST control) with SPI1; 1.05 fold enrichment (6-mer frequency, TF over GST control) in the assay with ELF5.
For CCGCAG, the binding signal in the assay with FLI1 was 1.12 fold enrichment (6-mer frequency, TF over GST control); with SPI1, 1.11 fold enrichment (6-mer frequency, TF over GST control); with ELK3, 1.14 fold enrichment (6-mer frequency, TF over GST control); with ELF5, 1.04 fold enrichment (6-mer frequency, TF over GST control).
TCAAGC: the binding signal in the assay with FLI1 is 1.03 fold enrichment (6-mer frequency, TF over GST control); in the assay with ELK3, 1.09 fold enrichment (6-mer frequency, TF over GST control); in the assay with CRX, 1.06 fold enrichment (6-mer frequency, TF over GST control).
Regarding CCCGTC, the binding signal with FLI1 is 1.12 fold enrichment (6-mer frequency, TF over GST control); with SPI1, 1.11 fold enrichment (6-mer frequency, TF over GST control); in the assay with ELF5, 1.12 fold enrichment (6-mer frequency, TF over GST control).
Turning to GCAAAC, the binding signal was 1.04 fold enrichment (6-mer frequency, TF over GST control) with FLI1; 1.07 fold enrichment (6-mer frequency, TF over GST control) in the assay with SPI1; 1.04 fold enrichment (6-mer frequency, TF over GST control) with ELK3.
